Test results taken from PubChem BioAssay (EPA / NIEHS).
Records with an inconclusive call do not appear. Active and inactive are the calls of the source. Rule for the calls: active = hit-call score of the fitted dose curve at least 0.9, where 1 is the maximum; inconclusive = response in the unintended direction; inactive = score below 0.9.

target: Estrogen receptor (Homo sapiens) (UniProt P03372); experiment: NVS_NR_hER: NovaScreen (NVS) Nuclear Receptor Binding Assay for human Estrogen Receptor (ER) (AID 2283348)
Description: NVS_NR_hER is a biochemical, single-readout assay that uses extracted gene-proteins from MCF7 in a cell-free assay. Measurements were taken 18 hours after chemical dosing in a 96-well plate.NVS_NR_hER is one of one assay component(s) measured or calculated from the NVS_NR_hER assay. It is designed to make measurements of radioligand binding, a form of binding reporter, as detected with scintillation counting signals by Lysate-based radiodetection technology.Data from the assay component NVS_NR_hER was analyzed into 1 assay endpoint. This assay endpoint, NVS_NR_hER, was analyzed in the positive analysis fitting direction relative to DMSO as the negative control and baseline of activity. Using a type of binding reporter, loss-of-signal activity can be used to understand changes in the binding as they relate to the gene ESR1. Furthermore, this assay endpoint can be referred to as a primary readout, because the performed assay has only produced 1 assay endpoint. To generalize the intended target to other relatable targets, this assay endpoint is annotated to the nuclear receptor intended target family, where the subfamily is steroidal.
Binding assays used specific radioligands (tritiated, iodinated) with non-radioactive competitive displacement ligands in agonist or antagonist protocols (as indicated) and various reference compounds and inhibitors to titrate specific binding to receptors and transporters. Most enzyme assays (CYPs, kinases, phosphatases, proteases, HDACs) used recombinant protein and specific substrates (fluorescence mostly, some colorimetric and radioactive) and inhibitors, followed by a biochemical separation of substrate and product. All assays for the biochemical HTS were initially run in duplicate at a single concentration (10 uM for CYP450 assays and 25 uM for all others). […] Each assay was run with positive and negative controls, and concurrent controls on every plate. The follow-up (secondary) screen tested active chemical-pairs in concentration series, as well as a few additional assays not tested in the primary screen, some selected negative inactives, and several cases re-run in the concentration series for confirmatory purposes.

Estrogen receptor (Homo sapiens), sequence (P03372 whole entry, looked up): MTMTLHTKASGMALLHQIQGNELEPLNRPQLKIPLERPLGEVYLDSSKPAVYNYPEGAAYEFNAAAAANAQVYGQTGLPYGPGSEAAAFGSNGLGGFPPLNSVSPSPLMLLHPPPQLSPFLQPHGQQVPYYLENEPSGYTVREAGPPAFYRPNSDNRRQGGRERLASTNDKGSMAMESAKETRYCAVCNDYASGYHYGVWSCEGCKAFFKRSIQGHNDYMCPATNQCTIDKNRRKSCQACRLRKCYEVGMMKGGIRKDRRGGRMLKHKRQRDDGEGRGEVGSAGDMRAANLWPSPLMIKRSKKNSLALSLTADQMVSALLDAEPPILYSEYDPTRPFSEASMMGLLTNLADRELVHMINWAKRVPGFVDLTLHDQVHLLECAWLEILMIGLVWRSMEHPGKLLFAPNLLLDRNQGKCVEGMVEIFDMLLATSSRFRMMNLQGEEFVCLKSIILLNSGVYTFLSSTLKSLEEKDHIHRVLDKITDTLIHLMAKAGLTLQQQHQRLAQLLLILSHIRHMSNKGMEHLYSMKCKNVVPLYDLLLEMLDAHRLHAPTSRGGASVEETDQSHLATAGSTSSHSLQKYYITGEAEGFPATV

Row | Structure (SMILES) | outcome | AC50
1 | CC(C)(O)c1ccc(CNC(=O)c2cccnc2Oc2ccc3nonc3c2)cc1 | inactive | 
2 | Cc1cc(F)ccc1-c1cc(N2CC[C@@H](O)[C@H]2CO)ncc1N(C)C(=O)C(C)(C)c1cc(C(F)(F)F)cc(C(F)(F)F)c1 | inactive | 
3 | O=C(Nc1ccc(Cl)cc1)Nc1ccc(Cl)c(Cl)c1 | inactive | 
4 | CCCCCCCCCCCO | inactive | 
5 | CCN(Cc1cccnc1)C(=O)c1cccc(Cl)c1[C@]1(C)C(=O)N(Cc2ccc(OC)cc2OC)c2ccc(Cl)cc21 |  | 7.99 µM (active)
6 | NCc1cccc(C2CCN(C(=O)c3ccc(C#Cc4ccccc4F)o3)CC2)c1 | inactive | 
7 | CC[C@H](NC(=O)c1cc(F)ccc1NS(=O)(=O)c1cccc2cccnc12)c1ccccc1 | inactive | 
8 | Cc1oc2c(NC(=O)c3c(Cl)cccc3Cl)cccc2c1C(C)(C)O |  | 13.6 µM (active)
9 | CN(C[C@@H](CC[N+]12CCC(C3CCCCC3)(CC1)CC2)c1ccc(Cl)c(Cl)c1)C(=O)c1cc(C(F)(F)F)cc(C(F)(F)F)c1 |  | 33 µM (active)
10 | CCCCCc1ccc(N)cc1 | inactive | 
11 | c1ccc2ccccc2c1 | inactive | 
12 | Clc1ccccc1C(c1ccccc1)(c1ccccc1)n1ccnc1 | inactive | 
13 | CCCOC(=O)c1cc(O)c(O)c(O)c1 | inactive | 
14 | CCCCCCCCN(C)CCCCCCCC | inactive | 
15 | CCCCCCCCOC(=O)c1cc(O)c(O)c(O)c1 | inactive | 
16 | CN(C)C(=O)C1(N2CCCCC2)CCN(CC[C@@]2(c3ccc(Cl)c(Cl)c3)CN(C(=O)c3ccccc3)CCO2)CC1 | inactive | 
17 | CCOC(=O)O[C@H](C)OC(=O)c1ccc2c(c1)cc(C(=O)NC1CCN(C(C)C)CC1)n2Cc1cc(-c2ccc(Cl)s2)on1 | inactive | 
18 | CC(C)(C)c1cc(/C=C2\SC(N)=NC2=O)cc(C(C)(C)C)c1O | inactive | 
19 | Cc1c2ccccc2c(C)c2c1ccc1ccccc12 | inactive | 
20 | CN(C)c1ccc(C(=C2C=CC(=[N+](C)C)C=C2)c2ccc(N(C)C)cc2)cc1 | inactive | 
21 | NC(=O)c1nc(-c2cccc(-c3cc(F)ccc3OCC(F)(F)C(F)(F)F)c2)n[nH]1 | inactive | 
